Source: PubChem BioAssay AID504444 (National Center for Advancing Translational Sciences (NCATS), 2011)
The campaign covered roughly 360,000 compounds. About 7,500 (2.1%) were called active. Roughly 20% stayed inconclusive and do not appear here. This is one part of a sample in which actives are shown more often than they occur. A number with no mark means an inactive call. The call rests on the fitted dose curve; in most records, active means well fitted inhibition curve with a large enough effect; inconclusive means small, poorly fitted or top-dose-only effect, or effect the other way; inactive means flat fitted curve, though single readings scatter.

assay: Nrf2 qHTS screen for inhibitors; conditions: A549 ARE-Fluc reporter, luciferase luminescence, 18-24 h; series mostly up to 46 µM; activity change, negative = inhibition: at the top concentration; further: nearly all actives have a fitted effect of over 60% in size
Excerpt: NIH Molecular Libraries Probe Production Network [MLPCN]
NIH Chemical Genomics Center [NCGC]
Assay Provider: Shyam Biswal, Johns Hopkins University
Nrf2 is a transcription factor that maintains cellular redox homoestasis and protects cells from xenobiotics. Nrf2 binds to the antioxidant response element (ARE) to induce gene expression of a broad spectrum of genes that encode for antioxidants. […] Finding a small molecule that act as an inhibitor of Nrf2 function would represent a novel therapeutic target that could lead to improvement in survival of patients undergoing chemo- and/or radio- therapy.
This is the Nrf2 activity measured in the luminescent read.
1. Shibata, T., et al., Genetic Alteration of Keap1 Confers Constitutive Nrf2 Activation and Resistance to Chemotherapy in Gallbladder Cancer. Gastroenterology, 2008.
2. Sjoblom, T., et al., The consensus coding sequences of human breast and colorectal cancers. Science, 2006. 314(5797): p. 268-74.
NCGC Assay Protocol Summary:
A concentration-response assay was performed with A549 ARE_Fluc cells which are suspended in 5% FBS OPTI-MEM. Five uL were dispensed into 1536-well white TC-treated plate using the Kalypsys dispenser to achieve a density of 5000 cells/well in all columns except column 1. The plate is incubated at 37deg C at 5% CO2 for 2 hours before 23 nL of compounds are added with the Kalypsys pin tool equipped with a 1,536-pin array containing 10-nL slotted pins (FP1S10, 0.457-mm diameter, 50.8 mm long; V&P Scientific). The control compounds Budesonide and Staurosporine are both added at a concentration of 2mM and Budesonide is also added as a 1:10 titration, starting at 200uM, to achieve dose-response. After an 18-24 hour incubation at 37deg C at 5% CO2, 5ul of medium is added to column 1. Afterwards 1ul of 5x of CellTiter-Fluor (Promega) is added to every well. The plate is then incubated at 37deg C at 5% CO2 for 30 minutes before they are read on the ViewLux (Perkin Elmer) for a fluorescent read Ex=405(10)/Em=525(10) for a 3 second exposure, 2x binning, and high gain. Then 3 uL of 3x BugLite is dispensed into all wells and the plate is incubated at ambient room temperature for 15 minutes. Afterwards another ViewLux read is performed using the clear filter to get a luminescent read with the settings of 40 second exposure, 2x binning, and high gain. Cytotoxicity is assessed through the first fluorescent read and then biochemical activity against Nrf2 is measured in the luminescent read.
On the % scale 0 is the no-effect control and ±100 the full control effect; potency means the concentration at half of the fitted maximal effect.

Structure (SMILES)	activity change, negative = inhibition	Potency
C#CCOCCOCCOCCNc1nc(N2CCN(C(=O)[C@H](CO)n3cc([C@@H](N)C(C)C)nn3)CC2)nc(N2CCN(C(=O)[C@H](CCC(=O)O)n3cc([C@@H](N)[C@H](C)CC)nn3)CC2)n1	10.7%	
Cc1noc(C)c1NC(=O)Nc1ccc2c(c1)C(=O)N([C@H](C)CO)C[C@H](C)[C@@H](CN(C)C(=O)Nc1ccc(C(F)(F)F)cc1)O2	-5.04%	
COc1cc(/C=C(\C#N)c2nc3ccccc3[nH]2)ccc1O	5.25%	
O=C1NC[C@@H](c2ccccc2)OC(=O)[C@H](Cc2ccc(F)cc2)CC/C=C/C[C@H]1CC(=O)N(CCO)Cc1ccccc1	-7.42%	
COc1ccc(CCNc2nc(-c3cccc(NC(C)=O)c3)cs2)cc1OC	-6.15%	
Cc1c(CN2CC[C@@H](N3CCN(c4ccccn4)CC3)[C@H](O)C2)[nH]c2ccc(F)cc12	-6.24%	
N#CCSc1nc2c(c(=O)n1Cc1ccccc1)C1(CCCC1)Cc1ccccc1-2	10.3%	
O=C(Nc1ccc(S(=O)(=O)NCC2CCCO2)cc1)c1ccc(F)cc1 (centres undefined)		11.6 µM (active)
COc1ccc(NS(=O)(=O)c2cccc(C(=O)NCCc3ccc(S(N)(=O)=O)cc3)c2)cc1	5.04%	
COc1ccc(N2CCN(Cc3nc4c(c(=O)[nH]c(=O)n4C)n3Cc3ccc(Cl)cc3)CC2)cc1	2.8%	
C=CC(=O)Nc1ccc(Nc2ccnc(Nc3ccc(N4CCN(C)CC4)cc3)n2)cc1		14.6 µM (active)
CC(C)OC(=O)c1ccc(NCc2cc(O)ccc2O)cc1Cl	16.7%	
Cc1ccc(OCCNC(=O)c2cccc(S(=O)(=O)N3CCN(Cc4ccccc4)CC3)c2)cc1		11.6 µM (active)
O=C(N/N=C/c1cccnc1)c1ccc(NC(=O)c2ccc(F)cc2)cc1	-14.3%	
COc1cccc(-c2ccc(SCC(=O)N3CCN(c4ccccc4)CC3)nn2)c1		20.6 µM (active)
Cn1c2ccccc2c(=O)c2c(O)cccc21	28%	
Cc1ccccc1C(=O)OC1OC(=O)C(Cl)=C1Nc1ccccc1 (centres undefined)		8.2 µM (active)
O=C(N/N=C/c1cccc(OC(=O)c2ccc([N+](=O)[O-])cc2)c1)c1cccnc1	7.34%	
Cc1ccc(NC(=O)NC(C)c2c(-n3cccc3)sc(C)c2C)c(C)c1 (centres undefined)		18.4 µM (active)
CCCSc1ccc([C@H]2N[C@@](Cc3ccccc3)(C(=O)OC)[C@H]3C(=O)N(C)C(=O)[C@@H]23)cc1	-4.83%	
CCCCNC(=O)CSc1nc2ccc(NC(=O)CSc3nnc(N)s3)cc2s1		16.4 µM (active)
Cc1ccc(-c2nn(CCC(=O)Nc3ccc(Cl)c(Cl)c3)c(=O)c3ccccc23)cc1	-4.96%	
COc1ccc(CC(=O)NC(C)CCc2ccccc2)cc1 (centres undefined)	-21.7%	
O=C(Nc1cccc(S(=O)(=O)N2CCOCC2)c1)C12CC3CC(CC(C3)C1)C2	1.01%	
O=C(O)CC/C(=N\NC(=O)c1ccc(F)cc1)c1ccc(Br)cc1	7.74%	

Structure (SMILES)	activity change, negative = inhibition	Potency
CC(C)c1ccc(S(=O)(=O)Nc2ccc(O)c(Sc3nc4ccccc4s3)c2)cc1	9.38%	
CCOc1ccccc1N(CC)C(=O)c1cc2ccc3cccnc3c2[nH]1	-16.9%	
O=C(Nc1cccc(Cl)c1)OCc1ccccn1	12.3%	
Cc1cccc(NC(=O)c2nnn(CC(=O)Nc3ccc(C(C)C)cc3)c2N)c1C	9.89%	
COc1ccc(C)cc1NC(=O)COCc1cc(-c2cccs2)on1	-15.1%	
CC(C)c1ccc(NC(=O)Cn2c3ncccc3c(=O)n2-c2ccccc2)cc1	7.72%	
COc1ccc(NC(=O)CN(C)C(=O)c2cccc(S(=O)(=O)N3CCN(c4ccccc4)CC3)c2)cc1		16.4 µM (active)
CCCCN(C(=O)CSCc1ccc(C)cc1)c1c(N)n(Cc2ccccc2)c(=O)[nH]c1=O	-11.8%	
CCOc1ccc(-c2n[nH]c3c2C(c2ccccc2OC)N(c2ccc(Br)cc2)C3=O)cc1 (centres undefined)	-90.3%	
O=C(Cc1c(F)cccc1Cl)Nc1ncc([N+](=O)[O-])s1		16.4 µM (active)
Cc1cccc(Nc2nc(C)nc(N)c2S(=O)(=O)c2ccccc2)c1	-16%	
CCc1ccnc(NC(=O)Nc2ccc(OCc3ccccc3)cc2)c1	-9.72%	
O=C(Nc1ccc(OC(F)(F)F)cc1)C1CCCN(S(=O)(=O)c2ccc(Br)s2)C1 (centres undefined)	-12.6%	
Cc1cccc(NC(=O)CSc2nc(-c3ccco3)cc(C(F)(F)F)n2)c1C	6.45%	
N#CN1CCC(NS(=O)(=O)c2cccc(F)c2)C1 (centres undefined)	14.3%	
CCN(CC)S(=O)(=O)c1ccc(NC(=O)c2cnc(C)cn2)cc1	-2.49%	
CCCCOc1ccc(C(=O)N2CC(=O)Nc3ccc(Br)cc3C2c2ccc(F)cc2)cc1 (centres undefined)	-25.1% [at 9.27 µM]	
O=C(CNS(=O)(=O)c1ccccc1)N1CCN(C(=O)c2ccco2)CC1	12.4%	
COc1ccc(CCNc2nc(-c3ccc(Cl)cc3)cc(C(F)(F)F)n2)cc1OC	-14.7% [at 9.27 µM]	
CCNC(=O)N1c2ccccc2Sc2ccccc21	2.6%	
COc1ccc(OC)c(/C=C/C(=O)c2ccc3c(c2)OCO3)c1	-2.43%	
CC1CCCN(C(=O)CN2C(=O)c3ccccc3S2(=O)=O)C1 (centres undefined)	-11.1%	
Cc1ccc(NC(=O)c2ccc(S(=O)(=O)NCC3CCCO3)cc2)cc1C (centres undefined)	2.39%	
CCCOc1ccc(C(=O)Nc2ccc3oc(-c4cccc(Cl)c4Cl)nc3c2)cc1		5.8 µM (active)
